“And” between values parts separate entries of the source, which are not always exact repeats. Identical values can stand only once. Records with an inconclusive call do not appear. A number with no mark means an inactive call. The source made the active and inactive calls. Calls come from the whole dose curve; as a rule, active = well fitted cell-killing curve with a large enough effect; inconclusive = small, poorly fitted or top-dose-only effect; inactive = no such curve, though single readings can be large or run the other way.
assay: qHTS of pediatric cancer cell lines to identify multiple opportunities for drug repurposing: Primary screen for SJ-GBM2 cells (AID 1347091); conditions: SJ-GBM2 viability, CellTiter-Glo luminescence, 48 h; series mostly up to 46 µM; activity change, negative = cytotoxic: at the top concentration
Source text: Drug repurposing or repositioning has been offered as a strategy for drug development in oncology programs. This approach has special potential for childhood cancers and other rare or orphan diseases, where the expected return on new drug development has been a disincentive to pharmaceuticals.
In this project we exploit the poly-pharmacology of drugs to discover new indications via phenotypic screening of a panel of 19 well-characterized cell lines derived from solid tumors seen in children and adolescents. The goal is to identify approved drugs with previously unrecognized anticancer properties that has the potential to reveal new mechanisms and biological processes involved in carcinogenesis or drug resistance. We employed a titration-based paradigm (quantitative high-throughput screening or qHTS), where all compounds were tested at multiple concentrations for their effect on cell viability. Concentration-response curves (CRCs) were derived directly from the primary screen, and both potency and efficacy values were used to identify compounds with robust bioactivity profiles. We screened the NIH Chemical Genomics Center (NCGC) Pharmaceutical Collection (NPC) and Mechanism Interrogation Plate (MIPE) small molecule collections of approved and investigational compounds against these cell lines; and measured metabolically active cells after 48 hours of compound treatment as a proxy for cell viability.
Assay Submitter: Nathalia J. Martinez, National Center for Advancing Translational Sciences, National Institutes of Health, Rockville, MD, USA; email: natalia.martinez@nih.gov
[1] Shen, M et al. Quantitative high-throughput phenotypic screening of pediatric cancer cell lines identifies multiple opportunities for drug repurposing. Oncotarget 2017 Dec 19;9(4):4758-4772. PMID 29435139.
The cells were obtained from University of North Carolina (UNC), Pediatric Preclinical Testing Program (PPT), and Coriell Institute (CI).
qHTS cell viability assay:
Cells were assayed in growth media at a density of 500-1,000 cells/well. Five microliters of cells were dispensed into 1,536-well, white, solid-bottom, TC-treated plates (Greiner Bio One) using a multidrop dispenser and incubated at 37 degrees C, 5% CO2, under a humidified atmosphere for 5 hours. Twenty-three nanoliters of compounds and controls (neutral control DMSO or positive control bortezomib at final concentration of 2.3 µM) were subsequently transferred by Kalypsys pintool. For primary screens, the MIPE collection was tested at 11-point dilutions (final concentrations range from 0.78 nM to 46 µM) and the NPC collection at 8-point dilutions (final concentrations range from 0.59 nM to 46 µM). Compounds tested in follow-up screens were assayed at 11-point dilutions. Cells were incubated for 48 hours, followed by addition of 3 uL of CellTiter-Glo (Promega). After a 15 min incubation at room temperature, samples were analyzed for luminescence intensity using a ViewLux High-throughput CCD imager equipped with clear filters.
Potency is the fitted concentration of half-maximal effect.

SMILES | Potency | activity change, negative = cytotoxic [%]
C=C(C)[C@H]1Cc2c(ccc3c2O[C@@H]2COc4cc(OC)c(OC)cc4[C@@H]2C3=O)O1 | 422 nM (active) | 
CCN(CC)C(=O)N[C@@H]1C=C2c3cccc4[nH]cc(c34)C[C@@H]2N(C)C1 |  | 26.4
COC[C@H]1OC(=O)c2coc3c2[C@@]1(C)C1=C(C3=O)C2CCC(=O)[C@@]2(C)C[C@H]1OC(C)=O (stereo not given in full) | 264 nM (active) | 
O=c1oc2ccccc2c(O)c1C(CC(O)c1ccc(-c2ccc(Br)cc2)cc1)c1ccccc1 (stereo not given) |  | 28.7
CCCN1CCC[C@@H]2Cc3[nH]ncc3C[C@H]21 |  | -0.023
Cc1sc2c(c1C)C(c1ccc(Cl)cc1)=N[C@@H](CC(=O)OC(C)(C)C)c1nnc(C)n1-2 | 2640 nM (active) | 
NCC(O)c1ccc(O)cc1 (stereo not given) |  | 18.1
CN(C)[C@@H]1C(=O)C(C(N)=O)=C(O)[C@@]2(O)C(=O)C3=C(O)c4c(O)cccc4[C@@](C)(O)[C@H]3C[C@@H]12 | inactive | 
CC(C)NCC(O)c1ccccc1Cl (stereo not given) |  | 18.2
CC(C)=CCOc1c2occc2cc2ccc(=O)oc12 |  | 1.79
CCC1(C2=NCCN2)Cc2ccccc2O1 (stereo not given) |  | 14.3
CC(C)(N)Cc1ccc(Cl)cc1 |  | 26.1
O=C(NC(O)C(Cl)(Cl)Cl)NC(O)C(Cl)(Cl)Cl (stereo not given) |  | 12.7
C#CCOC(C(=O)OCCN(C)C)(c1ccccc1)c1ccccc1 |  | 14.7
NCC1(CC(=O)O)CCCCC1 | inactive | 
CNC(=O)N1N=C(c2ccc(N)cc2)c2cc3c(cc2CC1C)OCO3 (stereo not given) |  | -11.1
CC(C)=CC1C(C(=O)OCc2cccc(Oc3ccccc3)c2)C1(C)C (stereo not given) |  | 6.07
CC(C)(C)CC(C)(C)c1ccc(O)cc1 | 21700 nM (active) | 
Cc1cccc(C)c1NC(=O)CN1CCCC1=O | inactive | 
O=C1CC[C@@]2(O)[C@H]3Cc4ccc(O)c5c4[C@@]2(CCN3CC2CC2)[C@H]1O5 | inactive | 

SMILES | Potency | activity change, negative = cytotoxic [%]
CC[N+](CC)(CC)CC |  | 21.7
C[C@@H]1O[C@@H](O[C@H]2C[C@@H](O)[C@]3(CO)[C@H]4[C@H](O)C[C@]5(C)[C@@H](C6=CC(=O)OC6)CC[C@]5(O)[C@@H]4CC[C@]3(O)C2)[C@H](O)[C@H](O)[C@H]1O | 18.7 nM (active) and 75 nM (active) | 
CN1C(=S)CN=C(c2ccccc2)c2cc(Cl)ccc21 |  | 18.6
C[C@@H]1[C@@H](CC(C[C@H]2O[C@@H]3O[C@]4(C)CC[C@@H]5[C@H](C)CC[C@@H]([C@H]2C)[C@@]35OO4)C[S+](=O)([O-])c2ccc(COC(=O)N(C)C)cc2)O[C@@H]2O[C@]3(C)CC[C@H]4[C@H](C)CC[C@@H]1[C@@]24OO3 (stereo not given in full) | 469 nM (active) | 
C[C@]12CCC(=O)C(O)=C1CC[C@@H]1[C@@H]2CC[C@]2(C)C(=O)CC[C@@H]12 |  | 2.08
O=c1[nH]c2ccccc2n1CCCN1CCC(n2c(=O)[nH]c3cc(Cl)ccc32)CC1 |  | -5.44
CCOP(=S)(OCC)Oc1cc(C)nc(C(C)C)n1 |  | 14.3
c1ccc2c(c1)Nc1ccccc1S2 | inactive | 
O=[N+]([O-])c1cc([As](=O)(O)O)ccc1O |  | 20.5
C[C@]12CC[C@H]3[C@@H](CCC4=CC(=O)CC[C@@H]43)[C@@H]1CC[C@@H]2OC(=O)CCc1ccccc1 |  | -3.46
CCCC(C)(COC(N)=O)COC(=O)NC(C)C (stereo not given) | inactive | 
CCN(CC)CCN1C(=O)CN=C(c2ccccc2F)c2cc(Cl)ccc21 |  | 14.1
Oc1cccc2cccnc12 | inactive | 
COc1ccc2c(c1OC)CN1CCc3cc4c(cc3C1C2)OCO4 (stereo not given) |  | 2.35
COc1ccccc1N1CCNCC1 |  | 2.62
CC(CCc1ccccc1)NC(C)C(O)c1ccc(O)cc1 (stereo not given) |  | 12.2
CCC(C(N)=O)N1CCCC1=O (stereo not given) |  | 10.5
CCCC1CCCCN1 (stereo not given) |  | 8.89
CC(C)CC(N(C)C)C1(c2ccc(Cl)cc2)CCC1 (stereo not given) | inactive | 
Oc1ccc(Cl)cc1Cc1ccccc1 | 12300 nM (active) | 

Reference: PubChem BioAssay (NCATS)
